IkB sig inh – suppresses IkB signaling in ABC-DLBCL reporter cells. ABC-DLBCL IkBa-CBG/CBR dual luciferase ratio, 4 h; response scale: scaled: untreated 0%, proteasome inhibitor 100%. Potency, µM (doses to about 57.1 µM), for inactives: top-dose IkBa stabilization activation. hit rate 0.04% among 110,000; active = well fitted curve in the direction sought with a large enough effect in the signal ratio, not every such curve was filed as active; inconclusive = small, poorly fitted or top-dose-only effect, or a change in a side signal; the % refers to the signal ratio;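 note: the direction sought is a rising ratio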
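Curves were fitted separately to fusion (green), unfused (red) and ratio luminescence, then classed by r2, magnitude and activity. Cells: OCI-Ly3, 4 h compound plus doxycycline at 37C; 10 uM MG-132 defined full response.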
HEK293 cAMP cs – parental HEK293 cAMP activation (counter-screen); Potency, µM (highest dose often 57.1 µM), inactives show at the top dose activation, most hits filed as activators; parental HEK293 CNG cAMP sensor, membrane potential fluorescence; hit rate 2.5% among 73,000; AID 938; active = well fitted activation curve with a large enough effect; inconclusive = small, poorly fitted or top-dose-only effect; inactive = no such curve, though single readings can be large or run the other way; note: % of control where 0% means no effect; nearly all actives have a fitted effect of over 55% in size
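Parental HEK 293 cells stably expressing a modified CNG channel (no TSHR) report cAMP rise as membrane depolarization. Membrane potential dye with 100 uM RO 20-1724 was loaded for 60 min at room temperature, then compound added for 30 min; fluorescence read at 590 nm.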
TSHR agonist – agonists of human thyroid stimulating hormone receptor. hit rate 0.48% among 73,000. Potency, µM (titrated, usually from 57.1 µM), without a hit: at the highest dose activation, usual class: activators. P16473. HEK293-CNG-TSHR cells (CNG channel as cAMP sensor), membrane potential dye, cAMP; active = well fitted activation curve with a large enough effect in the main read-out, with a control signal flat, not every such curve was filed as active; inconclusive = small, poorly fitted or top-dose-only effect, or a change in a side signal; inactive = no such curve, though single readings can be large or run the other way; % of control where 0% means no effect;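 note: the control signal comes from parental cells without the receptor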
Target sequence (P16473 whole entry, looked up): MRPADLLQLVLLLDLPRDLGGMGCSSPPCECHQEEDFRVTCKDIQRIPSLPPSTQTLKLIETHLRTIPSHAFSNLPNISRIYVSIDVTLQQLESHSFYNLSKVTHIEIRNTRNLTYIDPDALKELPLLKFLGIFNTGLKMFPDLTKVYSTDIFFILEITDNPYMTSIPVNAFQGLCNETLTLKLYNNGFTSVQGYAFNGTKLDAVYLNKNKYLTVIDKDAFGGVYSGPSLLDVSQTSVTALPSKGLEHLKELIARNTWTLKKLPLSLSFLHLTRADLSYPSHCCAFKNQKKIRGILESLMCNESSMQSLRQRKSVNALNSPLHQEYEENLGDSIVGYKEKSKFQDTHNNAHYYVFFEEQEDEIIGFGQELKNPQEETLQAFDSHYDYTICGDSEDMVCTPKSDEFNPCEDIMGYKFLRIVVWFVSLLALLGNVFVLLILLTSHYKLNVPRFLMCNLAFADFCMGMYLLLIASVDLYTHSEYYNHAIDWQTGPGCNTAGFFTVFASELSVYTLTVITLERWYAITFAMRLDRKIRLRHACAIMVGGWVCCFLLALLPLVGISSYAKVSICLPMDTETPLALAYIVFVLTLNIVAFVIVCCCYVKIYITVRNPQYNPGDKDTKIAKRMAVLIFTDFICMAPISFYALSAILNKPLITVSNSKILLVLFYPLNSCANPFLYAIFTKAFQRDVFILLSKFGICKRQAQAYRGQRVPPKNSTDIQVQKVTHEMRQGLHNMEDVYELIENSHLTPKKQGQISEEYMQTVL
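cAMP rise detected as CNG-channel membrane depolarization by fluorescent dye (emission 590 nm), 30 min after compound, following 60 min dye loading containing 100 uM RO 20-1724 at room temperature. Cells: TSHR/CNG HEK 293, with parental CNG HEK 293 as control.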
CRE Fsk mod – CRE-bla signaling modulation under forskolin stimulation; CHO CRE-bla reporter (cAMP response element driving beta-lactamase), forskolin EC10, beta-lactamase ratio; Potency, µM (doses to about 38.2 µM), inactives show top-dose activity change, negative = inhibition, usual class: activators; hit rate 2.5% among 71,000; AID 662; active = well fitted activation curve with a large enough effect in the signal ratio, with a control signal flat, not every such curve was filed as active; inconclusive = small, poorly fitted or top-dose-only effect, or effect the other way, or a change in a side signal; the % refers to the signal ratio; note: % of control where 0% means no effect
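The 460nm/530nm emission ratio after CCF4 loading defined %Activity, from which AC50 values were obtained. CRE-bla CHO cells received compound dilution series together with an EC10 level of NKH 477 for 3 hours at 37 degrees Celsius.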
Hsp90 Hop PPI – changes Hsp90-Hop TPR2A binding signal, up or down; hit rate 0.44% among 71,000; Potency, µM (doses to about 57 µM), for inactives: top-dose activity change, negative = inhibition; AlphaScreen TPR2A-His6 binding biotin-Hsp90 C-terminal peptide; active = well fitted curve in either direction with a large enough effect; inconclusive = small, poorly fitted or top-dose-only effect, or another doubt; note: % is set by controls: 0 for no effect and ±100 for the full control effect
Starred values were filed as active, the others as inactive; ? = inconclusive; . = not tested or not shown; [ ] = another dose, or the depositor's remark. Shown are actives, neighbours in structure and some others; about 3.5% of the full set was active somewhere. Potency is the fitted concentration of half-maximal effect.

SMILES | IkB sig inh | HEK293 cAMP cs | TSHR agonist | CRE Fsk mod | Hsp90 Hop PPI
Cc1cc(C)cc(N(CC(=O)Nc2cccc(C)n2)S(=O)(=O)c2c(C)noc2C)c1 | ? | ? | ? | -10.9% | 3.2%
CCOC(=O)c1cnc(-n2nc(C)cc2C)nc1Nc1cccc(C(=O)O)c1 | -2.9% | 13.1% | 25.1µM* | -7.9% | -5.9%
O=C1CC(N2CCN(C3CCc4ccccc4C3)CC2)C(=O)N1c1ccccc1 (stereo not drawn) | 1.4% | 25.1µM* | ? | -2.8% | -3.6%
COc1cc(C2CC(=O)Nc3c2c(=O)[nH]c2nc4ccccc4n32)ccc1O (stereo not drawn) | 0.7% | . | . | . | .
Cc1ccccc1CNc1ncnc2c1ncn2[C@@H]1O[C@@H](CO)[C@H](O)[C@@H]1O | ? | 7.94µM* | ? | -8.3% | -0.5%
COc1cccc(-c2noc(C3CCCN(C(=O)Cc4ccccc4)C3)n2)c1 (stereo not drawn) | 0.6% | ? | ? | -2.7% | 9.1%
CCOC(=O)c1[nH]c(C)c(CN(CCc2ccccc2)S(C)(=O)=O)c1C | -0.2% | 20.2% | 31.6µM* | ? | -4.0%[2.3 µM]
CCCCNc1cc(C)nc(NCc2ccccc2)n1 | ? | 6.31µM* | ? | ? | -3.9%
CC1=C(C(=O)OCc2ccccc2)C(C2CCCCC2)NC(=O)N1CCCCCC(=O)O (stereo not drawn) | . | ? | ? | ? | -7.0%
COc1cc2nc3c4ccccc4n(CC#N)c3nc2cc1OC | 9.6% | 10.8% | 18.0% | -2.3% | -2.2%
O=C(c1ccccc1)[C@@H]1O[C@H]1c1ccc(-c2ccccc2)cc1 | 0.3% | 17.0% | 25.3% | ? | -5.7%
COc1ccc2[nH]c(=O)c(C(c3nnnn3C(C)(C)C)N(Cc3ccco3)CC3CCCO3)cc2c1 (stereo not drawn) | 1.1% | 15.8µM* | ? | 4.2% | -4.1%
Cc1cc2oc(=O)cc(CN3CCN(Cc4ccc5c(c4)OCO5)CC3)c2cc1C | 1.7% | -21.4% | 2.51µM* | -2.3% | -4.5%
CCC(=O)N1CCN(c2nc(-c3ccccc3)c3c(c2C#N)CCCC3)CC1 | ? | 3.98µM* | ? | ? | 15.4%[11 µM]
CCOC(=O)c1cc2c(=O)n3ccccc3nc2n(CC2CCCO2)c1=NC(=O)c1ccccc1C (stereo not drawn) | 0.7% | . | . | . | .
Fc1cccc(Cl)c1Cn1nnc2c(N3CCC4(CC3)OCCO4)ncnc21 | ? | 24.0% | . | 5.4% | 1.2%
CCCCOc1ccccc1NC(=O)Cn1c(-c2nonc2N)nc2ccccc21 | 0.5% | 6.31µM* | ? | 2µM* | -3.0%
CCNC(=O)C1CC(=O)N(Cc2ccc(F)cc2)C(=Nc2ccc(OC)cc2)S1 (stereo not drawn) | -2.6% | 1.5% | 16.7% | 0.0% | -1.4%
CCc1nc(NC(C)C)c2oc3ccccc3c2n1 | 11.1% | 24.1% | . | 1.58µM* | ?
COc1ccccc1CNc1cc(-c2cccnc2)ncn1 | 0.4%[11.4 µM] | ? | ? | ? | -8.5%
C=CCn1c(SCC(=O)Nc2cc(C)c(Cl)cc2OC)nnc1-c1ccco1 | ? | 25.1µM* | ? | ? | -11.6%
CCC(=O)Nc1ccccc1-c1nc2ccccc2n(CC(=O)c2ccc(Cl)cc2)c1=O | 0.2% | . | . | . | .
COc1ccc(NC(=O)N2CC[C@@]3(CCCN(C(=O)c4ccc(OC)cc4)C3)C2)cc1 | -1.1%[11.4 µM] | 7.5% | -1.4% | -2.8% | -0.9%
CC1CCc2c(sc3ncn4c(SCC(=O)NCc5ccco5)nnc4c23)C1 (stereo not drawn) | 0.0% | 25.1µM* | ? | 5.9% | 0.3%
CCOC(=O)Cn1nnnc1C(CC)N(Cc1cccs1)Cc1cc2cc(C)ccc2[nH]c1=O (stereo not drawn) | ? | 3.98µM* | ? | 1.8% | -1.4%
SMILES | IkB sig inh | HEK293 cAMP cs | TSHR agonist | CRE Fsk mod | Hsp90 Hop PPI
Nc1c(S(=O)(=O)c2cccc(Cl)c2)c2nc3ccccc3nc2n1CCN1CCOCC1 | -0.7% | ? | ? | 12.6µM* | -4.1%
COc1ccc(-n2nnnc2SCC(=O)Nc2ccc3c(c2)OCCO3)c(OC)c1 | ? | 6.1% | 25.0% | -2.7% | -4.0%
CCOc1cc(-c2c(C)c(C)nc(N)c2C#N)ccc1O | 0.9% | 23.5% | 10.1% | ? | -5.5%
CC(=O)Nc1ccc(S(=O)(=O)NCCc2cc3c(C)ccc(C)c3[nH]c2=O)cc1 | 0.0% | 25.1µM* | ? | ? | 2.1%
COCc1cc(=O)[nH]c(/N=C(\N)Nc2ccc(C)cc2)n1 | -3.6% | ? | ? | 12.6µM* | 2.9%
CCOc1ccc(-c2nnc3sc(COc4ccc(Cl)cc4)nn23)cc1 | 1.2% | 25.1µM* | ? | -5.3% | -2.2%
O=C(CN(Cc1ccco1)C(=O)CNS(=O)(=O)c1ccccc1)NCc1ccccc1 | 0.7% | 13.5% | 20µM* | ? | -5.3%
CN(C)C(=O)[C@]1(C)C[C@H]1[C@H](NC(=O)CNC(=O)[C@@H]1CCCN1C(=O)[C@]1(C)C[C@H]1[C@H](NC(=O)OCc1ccccc1)c1ccccc1)c1ccccc1 | . | 22.1% | 16.8% | -12.8% | -0.5%
CC(C)NC(=O)c1ccccc1-c1nc(-c2ccccc2Cl)no1 | -2.0% | ? | ? | 25.3% | 1.6%
CCCC[C@H]1C[C@@H]1[C@@H]1N(P(=O)(c2ccccc2)c2ccccc2)[C@](CO)(c2ccccc2)CC12CC2 | . | ? | ? | -9.1% | -15.1%
CCOc1ccc(-c2nnc3sc(COc4ccc(C)cc4)nn23)cc1 | -0.8% | 20µM* | ? | -5.1% | -4.4%
Cn1c(SCc2c(Cl)cccc2Cl)nnc1-c1cccs1 | 0.7% | 12.6µM* | ? | ? | 0.5%
CCOc1ccccc1NC(=O)c1ccccc1-c1nc(-c2ccccc2OC)no1 | ? | 20µM* | ? | ? | 0.4%
Cc1oc2ncnc(N3CCCCC3)c2c1C(=O)NCC1CCN(Cc2ccc(F)cc2)CC1 | 1.3% | . | . | . | .
C=CCn1c(N)c(C(=O)NCC2CCCO2)c2nc3ccccc3nc21 (stereo not drawn) | ? | 29.8% | 2.2% | 10µM* | ?
Cn1c(-n2c(CCN3C(=O)c4ccccc4C3=O)nc3ccccc3c2=O)nc2ccccc21 | ? | 10.0% | . | 3.16µM* | -7.0%
COc1cccc2c(=O)n(CC(=O)NC3CCCC3)ccc12 | 1.4% | 1.2% | 1.26µM* | ? | -2.0%
COc1cc(NS(=O)(=O)c2cc(Br)cc3c2N(C(=O)C2CC2)CC3)cc(OC)c1 | 1.3% | . | . | . | .
CN1c2cccc3cccc(c23)N(C)C1(C)C | 0.9% | 0.8% | -4.1% | -0.6% | -20.3%
COCCn1c(CNC(=O)c2cccc(N(C)C)c2)nc2cccnc21 | -1.1% | . | . | . | .
CC(C)c1cccc2nc3c(c([Si](C)(C)C(C)(C)C)c12)Cn1c-3cccc1=O | . | 19.4% | 13.6% | ? | 24.7%
Cc1ccccc1Cn1c(=O)n(Cc2ccco2)c(=O)c2sc3ccccc3c21 | 2.1% | . | . | . | .
Cc1ccc(C)c(Cn2cnc3c(nnn3-c3ccc(F)cc3)c2=O)c1 | 1.6% | 1µM* | ? | -21.7% | -2.0%
CN(C)c1ncnc2ccc(-c3ccc4c(c3)OCO4)cc12 | -5.4%[11.4 µM] | 25.1µM* | ? | ? | -21.1%
Cc1nc2cnc(Oc3cccc(Cl)c3)nc2n(CCc2ccccc2)c1=O | -0.6%[11.4 µM] | 3.16µM* | ? | ? | -3.3%
Brc1ccc(CSc2nnc(-c3cnccn3)n2Cc2ccco2)cc1 | ? | 20µM* | ? | 6.7% | -1.7%
